Peg3 prom inh – Peg3 promoter-driven luciferase inhibitors, primary screen, cell-based, HeLa, luciferase luminescence; HeLa PEG-Prom luciferase reporter, overnight; inhibition, % at 20 µM; 360,000 tested, 1.7% active;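 active = inhibition of at least 50% at 20 µM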
KKLEB cytotox – cytotoxicity in KKLEB CF airway cells, primary screen, cytotoxicity control for CF NF-kB inhibitor project, cell-based, uHTS, fluorescence assay plates. KKLEB CF airway cells viability, ATPlite luminescence, overnight; active compounds read low; cells stimulated with P. aeruginosa culture filtrate. activity change (cytotoxicity), % at 5 µM. 360,000 tested, 0.36% active;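 active = corrected activity change at or below -50% at 5 µM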
HIF-2a inh – HIF-2a reporter inhibitors, primary screen, luminescence, 786-0 RCC cells | inhibition, % at 18.8 µM | 360,000 tested, 0.72% active | 786-0 RCC cells HIF-2a reporter, luciferase luminescence, overnight;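 active = inhibition of the luminescence signal of 40% or more relative to plate controls, in a single-dose primary screen at 18.75 µM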
CF NFkB inh – inhibitors of PAF-induced NF-kB signaling, primary screen, cell-based, GFP fluorescence, uHTS | AID 588850, 2011 | KKLEB NF-kB-GFP reporter, GFP fluorescence overnight | inhibition, % at 5 µM | 360,000 tested, 0.86% active;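 active = at least 50% inhibition at 5 µM, scaled per plate between neutral and stimulator controls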;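 note: PAF is a Pseudomonas aeruginosa culture filtrate used as stimulus; plate controls were PAF-stimulated DMSO wells for no effect and unstimulated DMSO wells for full effect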
MITF TRPM1 inh – inhibitors of MITF-dependent TRPM1 promoter reporter, primary screen, cell-based, SK-MEL-5, single point, luciferase; SK-MEL-5 TRPM1 promoter luciferase, 24 h; inhibition, % at 12.5 µM; 330,000 tested, 0.83% active; AID 488899, 2010;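 active = mean inhibition across replicates of 60% or more, whatever share of single replicates reaches that level; inconclusive = some that reach 60%, reason not given; inactive = mean inhibition across replicates below 60%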
Shn3 inh set2 – reduction of Shn3 3'UTR firefly luciferase signal, primary screen, Schnurri-3 inhibitor project, cell-based, Clone20 osteoblasts, set 2. Clone20 osteoblast Shn3 3'UTR firefly luciferase, 24 h. inhibition, % at 12.5 µM. 360,000 tested, 0.52% active. AID 588674, 2011;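 active = mean inhibition of at least 75% with every replicate also reaching 75%; inconclusive = mean inhibition at least 75% but some replicate below; inactive = mean inhibition below 75%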;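 note: 0% = median of neutral control wells and 100% = pilot-screen positive control compound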
* hit, by the source's call; ? = inconclusive; · = not tested or not shown; ! = a repeat was not active. Sampled rows, rich in hits. Any-hit rate of the full collection: about 2.8%.

SMILES	Peg3 prom inh	KKLEB cytotox	HIF-2a inh	CF NFkB inh	MITF TRPM1 inh	Shn3 inh set2
Cc1cnc(C=NNC(N)=S)c2cccc(N)c12	32.4	-5.0	-12.3	3.8	65.7*	84.5
CC(=O)OCC(=O)C1CCC2C3CC=C4CC(O)CCC4(C)C3CCC12C (stereo not given)	20.6	40.1	7.4	4.9	-2.0	5.6
COCCN=C1N[C@@H](c2ccccc2)C(C(=O)OC)=C(C)N1Cc1ccccc1	-12.8	13.7	8.2	-2.1	-6.8	-2.5
CN1C/C(=C/c2ccsc2)C(=O)/C(=C/c2ccsc2)C1	36.0	7.5	46.8*	-38.6	86.6*	65.5
CC(C)(C)C(=O)Cn1ncc(N2CCCC2)c(Br)c1=O	-167.7	14.7	-159.7	-3.2	-40.6	-40.6
COc1cc2c(cc1OC)CN(C(=O)COc1ccccc1[N+](=O)[O-])CC2	13.9	-2.5	15.4	5.9	11.1	27.6
O=C(O)c1ccc(NC2=C/C(=N/S(=O)(=O)c3ccccc3)c3ccccc3C2=O)cc1	10.3	-37.3	44.2*	89.1*	62.7*	?
CC(=O)Nc1ccc(NC2=Nc3ccccc3N3C2=Nc2c(c(C)nn2-c2ccccc2)C3c2ccccc2)cc1 (stereo not given)	89.9*	14.7	-11.8	2.7	78.6*	13.5
COC(=O)c1cn(C(=O)/C=C/c2ccc(OC)c(OC)c2)c2ccccc12	82.1*	-16.4	-86.4	12.1	-20.2	-38.4
COC(C/C=C/C(=O)COCc1ccccc1)OC	-3.8	-6.8	-8.0	9.9	-0.3	-18.9
CCOC(=O)c1cnc(N2CCN(c3ccccc3)CC2)[nH]c1=O	1.1	-7.7	14.4	-5.3	-6.9	-11.0
COc1ccc2[nH]c3c(C)c4ccncc4c(C)c3c2c1	106.5*	-40.0	14.9	78.3*	95.3*	-45.1
CCOC(=O)C1(C)CCN1C(=O)COc1ccc(C(C)(C)C)cc1 (stereo not given)	-8.5	2.4	-5.3	-9.4	·	-3.6
c1cnn(Cc2cnc(N3CCOCC3)s2)c1	-5.9	7.1	2.9	4.7	7.7	1.9
CCOc1ccccc1Nc1nnc(SCc2nnc(-c3cc(OC)c(OC)c(OC)c3)o2)s1	65.2*	-1.5	2.5	-4.4	-8.7	24.5
O=C1C=C(c2ccc3c(c2)oc2ccccc23)C[C@@H](c2ccc3c(c2)OCO3)C1	-8.9	-1.4	8.1	14.7	-6.7	1.1
COc1ccc(OC)c(CCNC(=O)CC2(CC3=NS(=O)(=O)c4ccccc4N3)CCCC2)c1	38.5	-9.4	14.3	20.0	-11.7	11.7
CN(Cc1c(C(=O)N/N=C/c2ccccc2O)nnn1-c1nonc1N)C1CCCCC1	58.9*	-9.2	7.7	12.3	·	83.4
Nc1nc(=S)c2ncn([C@@H]3O[C@H](CO)[C@@H](O)[C@H]3O)c2[nH]1	62.1*	15.0	5.7	-10.2	72.0*	19.1
CCOc1cccc2sc(N(CCCN(C)C)C(=O)c3ccc(C(=O)c4ccccc4)cc3)nc12	30.4	-12.2	-6.3	28.3	11.6	6.5
CC[n+]1c(C)sc2c(C)cc(C)cc21	-1.2	2.6	10.2	-13.1	8.1	5.5
COc1ccc(-c2cc3c(nn2)-c2ccccc2C3=O)cc1	80.5*	-50.1*	13.8	-27.7	72.4*	45.5
Nc1nc(N)c2cc(S(=O)(=O)c3cccc(C(F)(F)F)c3)ccc2n1	22.4	-19.4	28.9	27.4	·	85.3*
O=C(Nc1ccc(N2CCOCC2)c(Cl)c1)c1c(F)c(F)c(F)c(F)c1F	51.9*	-16.4	28.6	31.8	-1.4	17.6
CCCCCCN1C[C@@H](n2cc(-c3ccc(F)cc3)nn2)[C@H](O)C[C@@H]1c1ccc(OC)cc1	60.9*	-2.3	-27.1	-15.9	·	30.7
SMILES	Peg3 prom inh	KKLEB cytotox	HIF-2a inh	CF NFkB inh	MITF TRPM1 inh	Shn3 inh set2
CC(C)(C)c1ccc(OCC(=O)NNC(=S)NC(=O)c2ccco2)c(Br)c1	26.9	-78.2*	5.4	58.4*	19.9	46.5
CCCCC[C@H](C)N1C[C@H](COCc2ccccc2)Oc2cc(N3CCC[C@H]3COC)ccc2S1(=O)=O	·	·	3.8	·	·	·
O=C(Nc1ccc2nc(-c3ccco3)c(-c3ccco3)nc2c1)NC1CC1	-43.0	-9.9	-47.7	4.2	-45.7	-3.6
Cc1ccccc1Oc1ccc2c(c1)[C@@H]1C[C@H](N(C)C(=O)Nc3cc(Cl)cc(Cl)c3)[C@H]([C@H](C)O)C(=O)N1CC2	68.1*	-13.1	17.5	-2.5	-6.6	3.8
O=[N+]([O-])c1cccnc1N1CCN(Cc2ccc3c(c2)OCO3)CC1	-46.8	0.1	-18.8	3.9	-6.6	11.6
Cc1ccccc1NS(=O)(=O)c1nnc(NC(=O)CC(C)C)s1	14.0	-0.3	13.3	20.5	-3.5	-8.6
CCCCOC(=O)c1[nH]c2c(c1C)C(=O)CC(c1cc(OC)c(OC)c(OC)c1)C2 (stereo not given)	20.8	-6.6	7.7	3.4	·	81.7*
Cc1cc(=O)c(C(=O)Nc2cccc(C(=O)NC3CC3)c2)nn1-c1ccccc1Cl	5.8	-5.7	1.9	11.8	5.3	9.4
COc1cccc(C(=O)Nc2nc(-c3ccc(S(=O)(=O)N4CCOCC4)cc3)cs2)c1	68.5*	-13.1	7.6	-5.4	21.3	6.9
N#Cc1ccccc1NC(=O)CSc1n[nH]c(=O)n1C1CC1	12.2	-3.0	16.8	2.3	0.2	-22.4
CCOC(=O)c1c(C)n(-c2ccc(C)cc2)c2ccc(OCC(O)CNCC3CCCO3)cc12 (stereo not given)	86.4*	-37.3	12.5	41.4	69.4*	80.3
CCOc1ccc(CN(C)CC(O)COC(c2ccc(OC)cc2)c2ccc(OC)cc2)cc1 (stereo not given)	50.2*	-5.8	-6.6	11.6	-5.5	31.4
COc1ccccc1C(=O)NCCC(=O)Nc1nc2ccccc2[nH]1	-29.7	-3.5	-17.3	27.9	13.7	-38.5
C[C@H]1CN([C@@H](C)CO)C(=O)Cc2cc(NC(=O)CCC(F)(F)F)ccc2O[C@H]1CN(C)S(=O)(=O)c1ccc(Cl)cc1	1.1	-23.1	14.6	19.1	29.8	28.1

Screening results (PubChem BioAssay)
